Each structure is given as a SMILES string. Where “and” joins values, the source holds several entries; their conditions need not be identical. Identical values can stand only once. Records with an inconclusive call do not appear. Some structures have more than one record in an assay (separate samples or runs), and their calls can disagree. Calls of active or inactive are those of the source. Unless noted, calls come from the whole dose curve; as a rule, active = well fitted curve in the direction sought with a large enough effect in the repeat runs; inconclusive = weak or mixed curves; inactive = no such curve, though single readings can be large; an effect the other way counts as inactive or inconclusive.

In PubChem BioAssay (Tox21) one finds Potency data, which are given here for 6 compounds.

For experiment [1], the system named is thyroid hormone receptor (rat, GH3 cells). Briefly: qHTS assay to identify small molecule agonists of the thyroid receptor (TR) signaling pathway (AID 743066; calls by dose curve).
In experiment [2] the target is Estrogen receptor (Homo sapiens) (UniProt P03372). Briefly: qHTS assay to identify small molecule antagonists of the estrogen receptor alpha (ER-alpha) signaling pathway (AID 743069; active = well fitted curve in the direction sought with a large enough effect in the signal ratio in the repeat runs, not every such curve was filed as active; the % refers to the signal ratio). The gist of the method:
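Antagonist mode: compounds in DMSO were co-added with 17beta-estradiol to ER-alpha-bla HEK293 cells (2% charcoal-stripped serum) and left 18 h at 37C. Reporter inhibition was measured as FRET fluorescence after 2 h LiveBLAzer substrate at room temperature.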

Experiment [3] can be described thus: qHTS assay to identify small molecule antagonists of the estrogen receptor alpha (ER-alpha) signaling pathway - cell viability counter screen (AID 743074; calls by dose curve;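 note: HEK293 cells carrying ER-alpha-UAS-bla reporter stimulated with 17beta-estradiol; nearly all actives have a fitted effect of over 45% in size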; note: potency is the fitted concentration of half-maximal effect).
Experiment [4] concerns the target Estrogen receptor (Homo sapiens) (UniProt P03372). Nature of the experiment: qHTS assay to identify small molecule agonists of the estrogen receptor alpha (ER-alpha) signaling pathway (AID 743075; calls by dose curve;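 note: HEK293 GripTite cells with ER-alpha and UAS-driven beta-lactamase reporter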).
Experiment [5] has the same target. Briefly: qHTS assay to identify small molecule agonists of the estrogen receptor alpha (ER-alpha) signaling pathway using the BG1 cell line (AID 743079). Note: nearly all actives have a fitted effect of over 20% in size.
Experiment [6] is described as follows: qHTS assay to identify small molecule antagonists of the estrogen receptor alpha (ER-alpha) signaling pathway using the BG1 cell line (AID 743080; calls by dose curve;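 note: BG1 cells stimulated with 17beta-estradiol alongside compound; nearly all actives have a fitted effect of over 25% in size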; note: potency is the fitted concentration of half-maximal effect). The gist of the method:
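Seeding, 24 h rest, compound transfer from DMSO, 17beta-estradiol addition, 21.5 h incubation, CellTiter-Fluor (30 min, 37 C), then ONE-Glo (30 min, room temperature): this sequence was run on BG1-Luc-4E2 reporter cells.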

Experiment [7] can be described thus: qHTS assay to identify small molecule antagonists of the estrogen receptor alpha (ER-alpha) signaling pathway using the BG1 cell line - cell viability counter screen (AID 743081).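 Note: compound given together with 17beta-estradiol as the ER stimulus; nearly all actives have a fitted effect of over 45% in size.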 Note: potency is the fitted concentration of half-maximal effect.
The target in another experiment is Aromatase (Homo sapiens) (UniProt P11511). Nature of the experiment: qHTS assay to identify aromatase inhibitors (AID 743083). Note: nearly all actives have a fitted effect of over 55% in size. Note: potency is the fitted concentration of half-maximal effect.
Sequence of Aromatase (Homo sapiens) (P11511 whole entry, looked up): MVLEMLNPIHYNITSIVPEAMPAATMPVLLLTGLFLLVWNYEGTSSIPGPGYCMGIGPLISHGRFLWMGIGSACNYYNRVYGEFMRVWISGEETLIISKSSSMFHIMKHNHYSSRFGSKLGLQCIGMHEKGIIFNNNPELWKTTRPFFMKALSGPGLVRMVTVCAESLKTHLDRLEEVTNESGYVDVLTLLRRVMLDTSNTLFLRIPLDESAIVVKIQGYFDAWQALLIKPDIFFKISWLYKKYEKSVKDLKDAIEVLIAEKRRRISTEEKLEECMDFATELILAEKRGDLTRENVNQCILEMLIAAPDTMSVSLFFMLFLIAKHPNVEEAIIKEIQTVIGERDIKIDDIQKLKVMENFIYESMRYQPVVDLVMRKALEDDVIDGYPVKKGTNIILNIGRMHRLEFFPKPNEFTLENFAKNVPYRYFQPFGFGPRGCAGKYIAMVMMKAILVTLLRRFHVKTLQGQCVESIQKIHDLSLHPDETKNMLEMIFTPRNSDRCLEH
The nature of experiment [8]: qHTS assay to identify aromatase inhibitors - cell viability counter screen (AID 743084).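 Note: cells stimulated with testosterone during compound exposure; nearly all actives have a fitted effect of over 55% in size.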 Note: potency is the fitted concentration of half-maximal effect.
The target in experiment [9] is Aryl hydrocarbon receptor (Homo sapiens) (UniProt P35869). Nature of the experiment: qHTS assay to identify small molecule that activate the aryl hydrocarbon receptor (AhR) signaling pathway (AID 743085).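 Note: HG2L7.5c1 human HepG2 liver cells with stably integrated DRE-driven firefly reporter; series mostly up to about 70 µM; nearly all actives have a fitted effect of over 15% in size.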 The essentials: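 Stably transfected human liver carcinoma cells (HG2L7.5c1; 20 DRE-firefly luciferase) were incubated 5 h, dosed, and kept 24 h at 37C. Agonism was scored from increased luciferase luminescence.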
Sequence of Aryl hydrocarbon receptor (Homo sapiens) (P35869 whole entry, looked up): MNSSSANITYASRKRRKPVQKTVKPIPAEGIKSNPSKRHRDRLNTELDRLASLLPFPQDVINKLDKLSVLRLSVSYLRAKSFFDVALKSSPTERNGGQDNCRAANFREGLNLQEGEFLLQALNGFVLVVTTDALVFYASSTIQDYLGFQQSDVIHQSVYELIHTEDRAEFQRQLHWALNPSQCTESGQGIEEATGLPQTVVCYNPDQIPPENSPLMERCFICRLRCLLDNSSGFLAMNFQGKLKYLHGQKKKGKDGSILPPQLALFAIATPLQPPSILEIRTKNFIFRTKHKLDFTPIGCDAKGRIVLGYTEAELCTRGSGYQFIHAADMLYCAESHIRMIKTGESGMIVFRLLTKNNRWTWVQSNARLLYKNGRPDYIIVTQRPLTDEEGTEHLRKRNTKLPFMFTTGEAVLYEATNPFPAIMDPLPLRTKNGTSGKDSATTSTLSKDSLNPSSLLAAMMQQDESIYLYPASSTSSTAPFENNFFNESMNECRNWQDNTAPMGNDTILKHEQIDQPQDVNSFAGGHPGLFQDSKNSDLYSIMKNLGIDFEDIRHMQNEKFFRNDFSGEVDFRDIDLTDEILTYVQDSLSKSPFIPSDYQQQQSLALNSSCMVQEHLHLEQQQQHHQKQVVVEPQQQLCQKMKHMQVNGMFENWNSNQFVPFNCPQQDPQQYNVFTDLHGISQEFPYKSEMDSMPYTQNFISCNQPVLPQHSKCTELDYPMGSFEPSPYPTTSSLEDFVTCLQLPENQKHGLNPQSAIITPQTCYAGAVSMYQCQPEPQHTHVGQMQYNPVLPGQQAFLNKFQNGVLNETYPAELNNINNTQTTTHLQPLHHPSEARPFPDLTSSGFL

Experiment [10] can be described thus: qHTS assay to identify small molecule that activate the aryl hydrocarbon receptor (AhR) signaling pathway - cell viability counter screen (AID 743086). Note: nearly all actives have a fitted effect of over 45% in size. Note: potency is the fitted concentration of half-maximal effect. The gist of the method: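 Cytotoxicity counter screen: CellTiter-Fluor signal (30 min, 37 C) in 4000 HepG2 cells/well carrying the DRE-luciferase reporter, following 24 h compound exposure at 37 C.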
Experiment [11] has as its target Peroxisome proliferator-activated receptor gamma (Homo sapiens) (UniProt P37231). Nature of the experiment: qHTS assay to identify small molecule agonists of the peroxisome proliferator-activated receptor gamma (PPARg) signaling pathway (AID 743094; active = well fitted activation curve with a large enough effect in the signal ratio in the repeat runs, not every such curve was filed as active; the % refers to the signal ratio). The essentials: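 Agonist activity was taken from a beta-lactamase reporter (FRET substrate, 1 h at room temperature) in HEK293H cells carrying a PPARg UAS-bla construct. Compounds in DMSO were incubated 17 h at 37C after a 5 h cell pre-incubation.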

The target is the same in experiment [12]. Briefly: qHTS assay to identify small molecule antagonists of the peroxisome proliferator-activated receptor gamma (PPARg) signaling pathway (AID 743191; calls by dose curve; note: series mostly up to about 63 µM; nearly all actives have a fitted effect of over 30% in size). The essentials: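 Beta-lactamase reporter under UAS control in HEK293H PPARg-bla cells; compound treatment 17 h at 37C. Read-out: fluorescence intensity after 1 h room-temperature incubation with LiveBLAzer B/G FRET substrate.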

Experiment [13] can be described thus: qHTS assay for small molecule agonists of the antioxidant response element (ARE) signaling pathway (AID 743202; active = well fitted activation curve with a large enough effect in the signal ratio in the repeat runs, not every such curve was filed as active; the % refers to the signal ratio; note: potency is the fitted concentration of half-maximal effect). The gist of the method:
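After 16 hours of compound treatment at 37 C, HepG2 cells with a stably integrated ARE-driven beta-lactamase reporter were loaded 2 hours at room temperature with LiveBLAzer B/G FRET substrate and fluorescence intensity measured.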

Experiment [14] in a line: qHTS assay for small molecule agonists of the antioxidant response element (ARE) signaling pathway - cell viability counter screen (AID 743203; calls by dose curve; note: nearly all actives have a fitted effect of over 55% in size). The gist of the method: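 Viability counter screen: CellTiter-Glo luminescence, read after 30 min at room temperature, in ARE-bla HepG2 wells. Compound exposure lasted 16 h at 37C/5% CO2, following a 5 h pre-incubation of the cells after plating.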

Experiment [15] can be described thus: qHTS assay for small molecule activators of the heat shock response signaling pathway - cell viability counter screen (AID 743209). Note: nearly all actives have a fitted effect of over 50% in size. Note: potency is the fitted concentration of half-maximal effect. The gist of the method:
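Cytotoxicity counter screen run in the same wells as the heat-shock bla reporter assay: HeLa HSE-bla cells, 5 h compound exposure at 37 C, viability read by CellTiter-Glo luminescence.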

Experiment [16] in a line: qHTS assay for small molecule activators of the heat shock response signaling pathway (AID 743210; active = well fitted activation curve with a large enough effect in the signal ratio in the repeat runs, with a control signal flat, not every such curve was filed as active; the % refers to the signal ratio; note: series mostly up to about 63 µM). The gist of the method:
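Compound exposure lasted 5 h at 37 C in HeLa cells carrying a heat-shock-element-driven beta-lactamase reporter. Read-out: fluorescence intensity after 2.5 h room-temperature loading with LiveBLAzer B/G FRET substrate.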

Experiment [17] is described as follows: qHTS assay to identify small molecule agonists of the peroxisome proliferator-activated receptor delta (PPARd) signaling pathway - cell viability counter screen (AID 743211). Note: nearly all actives have a fitted effect of over 55% in size. Note: potency is the fitted concentration of half-maximal effect. The gist of the method:
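In the same wells used for beta-lactamase reporter measurement, cytotoxicity is scored by CellTiter-Glo. HEK293H PPARd-bla cells receive compound for 17 h at 37C following a 5 h settling period.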

Experiment [18] can be described thus: qHTS assay to identify small molecule antagonists of the peroxisome proliferator-activated receptor gamma (PPARg) signaling pathway - cell viability counter screen (AID 743194). Note: nearly all actives have a fitted effect of over 55% in size. Note: potency is the fitted concentration of half-maximal effect. The gist of the method:
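Viability was measured as CellTiter-Glo luminescence in GeneBLAzer PPARg UAS-bla HEK293H cells. These cells had been exposed 17 h at 37 C to compounds together with rosiglitazone at 50 nM final, with the beta-lactamase readout taken in the same wells.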

Sequence of Estrogen receptor (Homo sapiens) (P03372 whole entry, looked up): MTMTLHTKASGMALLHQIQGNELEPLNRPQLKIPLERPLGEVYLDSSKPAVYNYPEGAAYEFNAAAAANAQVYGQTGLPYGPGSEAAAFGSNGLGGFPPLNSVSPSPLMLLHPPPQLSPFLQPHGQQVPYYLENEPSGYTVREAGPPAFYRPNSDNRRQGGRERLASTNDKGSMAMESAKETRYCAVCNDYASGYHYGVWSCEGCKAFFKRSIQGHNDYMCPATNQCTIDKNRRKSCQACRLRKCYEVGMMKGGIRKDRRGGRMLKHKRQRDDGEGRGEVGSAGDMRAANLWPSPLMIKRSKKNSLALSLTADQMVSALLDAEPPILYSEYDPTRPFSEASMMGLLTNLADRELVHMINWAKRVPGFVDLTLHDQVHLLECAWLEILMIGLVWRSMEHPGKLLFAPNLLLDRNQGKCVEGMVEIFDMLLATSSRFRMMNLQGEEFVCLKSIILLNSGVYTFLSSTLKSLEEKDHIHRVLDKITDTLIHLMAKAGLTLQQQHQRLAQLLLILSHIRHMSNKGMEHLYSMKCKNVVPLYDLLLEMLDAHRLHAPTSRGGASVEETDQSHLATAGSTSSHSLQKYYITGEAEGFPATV
Sequence of Peroxisome proliferator-activated receptor gamma (Homo sapiens) (P37231 whole entry, looked up): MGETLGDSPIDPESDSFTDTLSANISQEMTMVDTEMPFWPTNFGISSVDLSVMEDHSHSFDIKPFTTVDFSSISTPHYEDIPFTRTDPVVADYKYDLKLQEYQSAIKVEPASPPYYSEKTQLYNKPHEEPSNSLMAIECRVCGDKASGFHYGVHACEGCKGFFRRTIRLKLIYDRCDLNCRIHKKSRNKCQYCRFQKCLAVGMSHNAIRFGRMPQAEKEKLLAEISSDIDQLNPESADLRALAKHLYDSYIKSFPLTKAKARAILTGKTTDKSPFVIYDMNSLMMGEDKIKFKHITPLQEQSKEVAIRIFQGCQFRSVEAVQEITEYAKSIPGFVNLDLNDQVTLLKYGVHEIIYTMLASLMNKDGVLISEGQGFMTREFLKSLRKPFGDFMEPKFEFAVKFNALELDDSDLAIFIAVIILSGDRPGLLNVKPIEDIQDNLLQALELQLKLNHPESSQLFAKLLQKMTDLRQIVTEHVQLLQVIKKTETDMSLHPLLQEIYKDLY

As to `Cc1cccc([N+](=O)[O-])c1C(=O)O`, the Potency entry in experiment [1], in experiment [2], in experiment [3], in [4], in experiment [5] and in experiment [6] was “inactive” each time. For the same compound, the Potency result (in experiment [7]; in the experiment with Aromatase (Homo sapiens); in [8]; in experiment [9]; in experiment [10]; in experiment [11]) was “inactive” throughout. The Potency result in experiment [12], in experiment [13], in experiment [14], in experiment [15], in experiment [16] and in experiment [17] was “inactive” each time.

As for `CC(=O)Nc1ccc(C(=O)CCl)cc1`, the Potency entry (in experiment [3]; in [7]; with Aromatase (Homo sapiens); in [9]; in experiment [10]; in experiment [11]) was “inactive” each time. In experiment [16], the Potency entry was “inactive”. Further, the Potency was 7.7 µM (active) in experiment [8]; 13.8 µM (active) in experiment [18]; 34.6 µM (active) in [13]; “inactive and 3.89 µM (active)” in experiment [15]; “inactive and 49 µM (active)” in [17].

As for `NC12CC3CC(CC(C3)C1)C2`, the Potency entry (in experiment [1]; in [3]; in experiment [7]; with Aromatase (Homo sapiens); in experiment [8]; in experiment [9]) was “inactive” throughout. Besides, the Potency entry in [10], in experiment [11], in [12], in experiment [13], in experiment [14] and in experiment [17] was “inactive” throughout.

On to `CC(=O)O[C@]1(C(C)=O)CC[C@H]2[C@@H]3C[C@H](C)C4=CC(=O)CC[C@]4(C)[C@H]3CC[C@@]21C`, for which the Potency entry (in [3]; in experiment [4]; in [5]; in [7]; with Aromatase (Homo sapiens); in experiment [8]) was “inactive” in each case. Besides, the Potency entry in experiment [9], in experiment [10], in experiment [12], in experiment [18], in experiment [14] and in experiment [15] was “inactive” in each case. In addition, the Potency entry in experiment [17] was “inactive”.

Turning to `NC(N)=NC(=O)Cc1c(Cl)cccc1Cl`, the Potency entry (in experiment [1]; in experiment [3]; in the experiment with Aromatase (Homo sapiens); in experiment [8]; in experiment [9]; in [10]) was “inactive” in each case. Further, the Potency entry in experiment [11], in experiment [12], in [18] and in [15] was “inactive” each time.

On to `CCCCCCCCCCCCCC[P+](CCCC)(CCCC)CCCC`, for which the Potency in [3] was 3.45 µM (active) and 8.71 µM (active); in [6], 6.82 µM (active) and 4.86 µM (active); in experiment [7] it was 17.1 µM (active) and 15.4 µM (active); with Aromatase (Homo sapiens) it was 7.65 µM (active) and 6.11 µM (active); in experiment [8] it was 17.1 µM (active) and 19.3 µM (active); in experiment [10], 68.2 µM (active) and 54.5 µM (active). In addition, the Potency was 3.45 µM (active) and 3.47 µM (active) in experiment [18]; 6.88 µM (active) and 8.71 µM (active) in experiment [17]. The Potency result in [9] was “inactive”.
